Measurements: PubChem BioAssay (NCI)
The panel holds about 83,000 compounds, 20% with a hit somewhere; the sample as a whole holds those more often.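 Treatment: one concentration, 48 hours, 96-well format. Scoring: percent growth, with anything below 10 considered active.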 Unmarked numbers belong to inactive results. Calls of active or inactive are those of the source.

Test system: MDA-MB-468 breast
Test: NCI-60 one-dose screen, 48 h (100 = growth as untreated, 0 = no growth, -100 = all killed)
Settings: 10 µM unless noted

| Compound | growth |
| --- | --- |
| O=C(Nc1ccccc1Cl)c1cnc2ccc(C3CCNCC3)cn12 | 63.3% |
| Clc1cccc(Cl)c1C(Nc1nc2ccccc2s1)Nc1nc2ccccc2s1 | 72.3% |
| CO[C@H]1/C=C/O[C@@]2(C)Oc3c(C)c(O)c4c(c3C2=O)C(=O)C(/C=N/N(c2ccccc2)c2ccccc2)=C(NC(=O)/C(C)=C\C=C\[C@H](C)[C@H](O)[C@@H](C)[C@@H](O)[C@@H](C)[C@H](OC(C)=O)[C@@H]1C)C4=O | -2.58% (active) |
| O=c1sc2ncnc3ncn1c32 | 8.83% (active) |
| CCOc1ccc(/C=N/Nc2cc(C)nc3ccc(Cl)cc23)cc1 | -9.24% (active) |
| O=C1c2ccccc2C(=O)c2c(O)c(Cl)cc(O)c21 | -15.7% (active) |
| CC(=O)c1cccs1 | 105% |
| Cc1ccccc1[P+](Cc1ccccc1)(c1ccccc1)c1ccccc1 | -14.4% (active) |
| O=C(CCCCCC/C=C\c1csc(Br)n1)NO | 84.9% |
| NC(=S)N/N=C(/c1ccccc1)c1ccccc1N | 18.4% |
| Cc1ccccc1/C=C/c1nn2c(-c3ccoc3C)nnc2s1 | 91.7% |
| COc1cc(/C=N/Nc2nc(-c3ccc(F)cc3)c(C#N)c(N3CCOCC3)n2)ccc1O | 87.4% |
| O=C(/C=C/c1ccccc1)n1c(-c2ccccc2)nc2ccccc21 | 98.2% |
| O=c1[nH]c2c(ccc3cnccc32)c2c1CCC2 | -60.5% (active) |
| CCOC(=O)/C(=C/CC/C(C)=C/CC/C(C)=C/CCc1ccoc1)CC(=O)N1CCCCC1 | 0.246% (active) |
| O=C1OCC2=C1C(c1ccccc1)c1cc3c(cc1N2CCO)OCO3 (stereo not given) | 9.26% (active) |
| CCOC(=O)c1cnn2c(-c3ccc(Cl)cc3)nc(NCc3ccccc3)nc12 | 84.8% |
| COc1ccc2nc(-c3ccccc3)cc(C(C)=O)c2c1 | 68% |
| CNCCn1c(=O)c2cc(OC)c(OC)cc2c2ccc3cc4c(cc3c21)OCO4 | -53.9% (active) |
| C#C[C@]1(O)CC[C@H]2[C@@H]3CC=C4c5sc(Nc6ccncc6)nc5CC[C@]4(C)[C@H]3CC[C@@]21C | -26.2% (active) |
| O=C(CCCCCCC(=O)Nc1ccccc1)NO | 12.1% |
| O=C1C[C@H](N2C(=O)c3ccccc3S2(=O)=O)C2CO[C@@H]1O2 | 80.3% |
| C=CCn1c(SCC(=O)c2ccccc2)nnc1-c1c[nH]c2ccccc12 | 87.7% |
| CC[C@]12C=CCN3CC[C@@]4(c5ccc(OC)cc5N(C)[C@H]4[C@@](O)(C(=O)OC)[C@@H]1OC(=O)CCC(=O)O[C@H]1CC[C@H]4[C@@H]5CC[C@H]6CC(=O)CC[C@]6(C)[C@H]5CC[C@]14C)[C@@H]32 | 24.8% |
| COc1ccc([N+](=O)[O-])c(S(=O)(=O)c2ccc(Cl)cc2)n1 | 52% |
